From PubChem BioAssay (NCATS)
Inconclusive results are not listed. A call without a number means that no potency is given here. Activity calls are given as the source filed them. Calls follow the shape of the dose curve; as a rule, active = well fitted curve in the direction sought with a large enough effect; inconclusive = small, poorly fitted or top-dose-only effect, or another doubt; inactive = no such curve, though single readings can be large; an effect the other way counts as inactive or inconclusive.

What was measured:
[1] = qHTS of pediatric cancer cell lines to identify multiple opportunities for drug repurposing: Confirmatory screen for NB-EBc1 cells (AID 1347115);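 also: cells exposed to compound for 48 h before the viability read; nearly all actives have a fitted effect of over 45% in size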
In short: (§1)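 Cells (500-1,000/well) rested 5 h, then received compounds for 48 h; metabolically active cells were measured by CellTiter-Glo luminescence. Final concentrations spanned up to 46 µM (MIPE, 11-point) or 0.59 nM-46 µM (NPC, 8-point) in primary screens, 11-point in follow-ups.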

[2] = qHTS of pediatric cancer cell lines to identify multiple opportunities for drug repurposing: Confirmatory screen for SJ-GBM2 cells (AID 1347116); also: nearly all actives have a fitted effect of over 60% in size
In short: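 Viability measured as metabolically active cells via CellTiter-Glo luminescence following 48 hours of compound exposure, 11-point dilutions in confirmatory testing. 500-1,000 cells/well plated 5 hours before dosing; controls were DMSO and 2.3 µM bortezomib.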

[3] = qHTS of pediatric cancer cell lines to identify multiple opportunities for drug repurposing: Confirmatory screen for control Hh wild type fibroblast cells (AID 1347121); also: nearly all actives have a fitted effect of over 70% in size
In short: as §1

[4] = qHTS of pediatric cancer cell lines to identify multiple opportunities for drug repurposing: Confirmatory screen for U-2 OS cells (AID 1347122); also: nearly all actives have a fitted effect of over 65% in size
In short: as §1

[5] = qHTS of pediatric cancer cell lines to identify multiple opportunities for drug repurposing: Confirmatory screen for Rh41 cells (AID 1347123);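 also: 48 h compound exposure; nearly all actives have a fitted effect of over 60% in size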
In short: as §1

[6] = qHTS of pediatric cancer cell lines to identify multiple opportunities for drug repurposing: Confirmatory screen for RD cells (AID 1347124);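 also: cells exposed to compound for 48 h before viability readout; nearly all actives have a fitted effect of over 65% in size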
In short: as §1

[7] = qHTS of pediatric cancer cell lines to identify multiple opportunities for drug repurposing: Confirmatory screen for Rh18 cells (AID 1347125); also: nearly all actives have a fitted effect of over 55% in size
In short: as §1

[8] = qHTS of pediatric cancer cell lines to identify multiple opportunities for drug repurposing: Confirmatory screen for Rh30 cells (AID 1347126); also: nearly all actives have a fitted effect of over 55% in size
In short: as §1

[9] = qHTS of pediatric cancer cell lines to identify multiple opportunities for drug repurposing: Confirmatory screen for Saos-2 cells (AID 1347127); also: nearly all actives have a fitted effect of over 60% in size
In short: as §1

[10] = qHTS of pediatric cancer cell lines to identify multiple opportunities for drug repurposing: Confirmatory screen for OHS-50 cells (AID 1347128);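 also: compound exposure lasted 48 h at 37 degrees C; nearly all actives have a fitted effect of over 55% in size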
In short: as §1

[11] = qHTS of pediatric cancer cell lines to identify multiple opportunities for drug repurposing: Confirmatory screen for SK-N-SH cells (AID 1347129);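 also: cells exposed to compound for 48 h before viability read; nearly all actives have a fitted effect of over 60% in size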
In short: as §1

[12] = system: Zika virus NS2B-NS3 protease; experiment: Primary screen GU AMC qHTS for Zika virus inhibitors (AID 1347154); also: nearly all actives have a fitted effect of over 70% in size
In short: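 Fluorogenic AMC-substrate cleavage by noncovalent NS2B-NS3 protease complex (25 nM, pH 8.0 Tris buffer with Tween 20) followed for 15 minutes at room temperature (~20% conversion). Percent inhibition from ex340/em450 signal change, fitted by 4-parameter Hill equation.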

[13] = qHTS of pediatric cancer cell lines to identify multiple opportunities for drug repurposing: Confirmatory screen for BT-37 cells (AID 1347117); also: nearly all actives have a fitted effect of over 55% in size
In short: as §1

[14] = qHTS of pediatric cancer cell lines to identify multiple opportunities for drug repurposing: Confirmatory screen for TC32 cells (AID 1347118);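 also: cells exposed to compound for 48 h before the read; nearly all actives have a fitted effect of over 65% in size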
In short: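 Luminescent ATP read-out (CellTiter-Glo) of metabolically active TC32 cells after 48 h exposure. Concentration-response curves came from 11-point (MIPE, 0.78 nM–46 µM) or 8-point (NPC, 0.59 nM–46 µM) primary titrations; follow-up used 11 points.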

[15] = qHTS of pediatric cancer cell lines to identify multiple opportunities for drug repurposing: Confirmatory screen for MG 63 (6-TG R) cells (AID 1347119); also: nearly all actives have a fitted effect of over 55% in size
In short: as §1

Furin (Homo sapiens) = Furin (Homo sapiens) (UniProt P09958); experiment: Furin counterscreen qHTS for Zika virus inhibitors (AID 1347149); also: nearly all actives have a fitted effect of over 70% in size
In short: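 Counterscreen measures cleavage of 2 microM BOC-RVRR-AMC, below its ~15 microM Km, by 5 nM full-length human furin at pH 7.0 after a 15-min compound preincubation. Inhibition derives from the 15-min fluorescence increase at 37C.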

[16] = system: Zika virus NS2B-NS3 protease (linked construct); experiment: Confirmatory screen NINDS AMC qHTS for Zika virus inhibitors (AID 1347152); also: nearly all actives have a fitted effect of over 70% in size
In short: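 Concentration-response confirmation used the NINDS linked protease (NS2B hydrophilic domain joined to NS3 protease domain), 1 nM, with a 15-min compound preincubation. Substrate, Nle-KRR-AMC at 10 microM, was read by UV fluorescence before and after 15 min.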

[17] = Confirmatory screen GU Rhodamine qHTS for Zika virus inhibitors qHTS (AID 1347157); also: nearly all actives have a fitted effect of over 70% in size
In short: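 Percent inhibition came from the 15-min rise in Rhodamine110 fluorescence (1.5 microM substrate, ~15% conversion), normalized to no-inhibitor and no-enzyme wells and Hill-fitted. Unlinked protease, 25 nM, pH 8.0 Tris buffer; compounds up to 114 microM, 15-min preincubation.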
Potency is read from the fitted curve at half-maximal effect.

Sequence of Furin (Homo sapiens) (P09958 whole entry, looked up): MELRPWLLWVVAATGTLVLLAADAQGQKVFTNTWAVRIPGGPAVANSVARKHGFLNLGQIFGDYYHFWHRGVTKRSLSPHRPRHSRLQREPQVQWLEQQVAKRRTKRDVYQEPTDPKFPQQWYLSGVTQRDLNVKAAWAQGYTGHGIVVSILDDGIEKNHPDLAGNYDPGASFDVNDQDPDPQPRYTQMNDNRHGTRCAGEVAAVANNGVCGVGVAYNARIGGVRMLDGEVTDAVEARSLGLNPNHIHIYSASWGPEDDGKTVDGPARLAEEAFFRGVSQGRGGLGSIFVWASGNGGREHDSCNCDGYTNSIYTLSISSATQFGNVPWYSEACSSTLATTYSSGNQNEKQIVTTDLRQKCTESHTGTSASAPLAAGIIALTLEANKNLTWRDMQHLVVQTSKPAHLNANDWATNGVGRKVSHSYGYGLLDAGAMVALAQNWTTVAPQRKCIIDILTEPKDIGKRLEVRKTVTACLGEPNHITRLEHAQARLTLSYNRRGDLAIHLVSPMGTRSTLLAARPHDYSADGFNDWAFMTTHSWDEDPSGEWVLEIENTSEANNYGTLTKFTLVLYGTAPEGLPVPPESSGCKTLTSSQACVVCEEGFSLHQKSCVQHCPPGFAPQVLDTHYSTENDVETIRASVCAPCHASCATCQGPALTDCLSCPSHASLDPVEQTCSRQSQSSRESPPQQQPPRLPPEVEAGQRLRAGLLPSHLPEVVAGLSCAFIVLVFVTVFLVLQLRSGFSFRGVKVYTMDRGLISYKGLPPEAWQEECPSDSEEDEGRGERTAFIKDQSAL

SMILES	Potency [1]	Potency [2]	Potency [3]	Potency [4]	Potency [5]	Potency [6]	Potency [7]	Potency [8]	Potency [9]	Potency [10]	Potency [11]	Potency [12]	Potency [13]	Potency [14]	Potency [15]	Potency (Furin (Homo sapiens))	Potency [16]	Potency [17]
CC(NCc1ccc2c(c1)nc(NC(=O)c1ccc(-c3cn[nH]c3)s1)n2CC(C)(C)O)C(C)(C)C (stereo not given)	827 nM (active)	1040 nM (active)	7370 nM (active)	928 nM (active)	737 nM (active)	928 nM (active)	2610 nM (active)	657 nM (active)	928 nM (active)	827 nM (active)	833 nM (active)	–	–	–	–	–	–	–
COc1cc2nccc(Oc3ccc(NC(=O)C4(C(=O)Nc5ccc(F)cc5)CC4)cc3)c2cc1OC	inactive	1650 nM (active)	inactive	23300 nM (active)	26100 nM (active)	inactive	–	–	18500 nM (active)	20800 nM (active)	–	inactive	–	–	–	–	–	–
COc1ccc(-n2nc(C(N)=O)c3c2C(=O)N(c2ccc(N4CCCCC4=O)cc2)CC3)cc1	inactive	2330 nM (active)	inactive	–	233 nM (active)	1310 nM (active)	inactive	147 nM (active)	inactive	inactive	inactive	inactive	inactive	–	–	–	–	–
COc1ccc(C=Cc2cc(OC)c(OC)c(OC)c2)cc1O	14.7 nM (active)	–	inactive	26.1 nM (active)	10.4 nM (active)	11.7 nM (active)	inactive	inactive	10.4 nM (active)	–	–	–	14.7 nM (active)	13.1 nM (active)	10.4 nM (active)	–	–	–
CCc1c2c(nc3ccc(O)cc13)-c1cc3c(c(=O)n1C2)COC(=O)[C@]3(O)CC	1 nM (active)	inactive	inactive	3690 nM (active)	261 nM (active)	–	–	1470 nM (active)	inactive	inactive	3320 nM (active)	inactive	–	–	–	–	–	–
Cc1cnc(Nc2ccc(F)cc2Cl)nc1-c1c[nH]c(C(=O)N[C@H](CO)c2cccc(Cl)c2)c1	inactive	–	inactive	6570 nM (active)	18500 nM (active)	–	inactive	–	inactive	–	18700 nM (active)	–	inactive	inactive	inactive	–	–	–
Cc1c(Cn2c(C)nc3c(C(=O)O)cc(N4CCOCC4)cc32)cccc1C(F)(F)F	inactive	inactive	inactive	23300 nM (active)	inactive	inactive	inactive	inactive	inactive	–	–	–	–	–	–	–	–	–
O=C(Nc1cn[nH]c1-c1nc2ccc(CN3CCOCC3)cc2[nH]1)NC1CC1	inactive	–	inactive	inactive	inactive	inactive	inactive	inactive	inactive	inactive	inactive	inactive	inactive	–	inactive	–	–	–
Cc1cnc(-c2cnc(NCCNc3ccc(C#N)cn3)nc2-c2ccc(Cl)cc2Cl)[nH]1	14700 nM (active)	inactive	inactive	inactive	–	inactive	inactive	inactive	inactive	–	–	inactive	inactive	–	–	–	–	–
COc1ccc(F)c(F)c1C(=O)c1cnc(NC2CCN(S(C)(=O)=O)CC2)nc1N	inactive	827 nM (active)	inactive	3290 nM (active)	2330 nM (active)	827 nM (active)	–	inactive	–	2330 nM (active)	2350 nM (active)	inactive	2330 nM (active)	–	–	–	–	–
CC=CC1=C(C(=O)O)N2C(=O)[C@H](NC(=O)[C@H](N)c3ccc(O)cc3)[C@@H]2SC1	inactive	–	inactive	inactive	inactive	inactive	inactive	inactive	–	inactive	inactive	inactive	inactive	–	inactive	–	–	–
CC1(C)CCC(c2ccc(Cl)cc2)=C(CN2CCN(c3ccc(C(=O)NS(=O)(=O)c4ccc(N[C@H](CCN5CCOCC5)CSc5ccccc5)c(S(=O)(=O)C(F)(F)F)c4)cc3)CC2)C1	inactive	–	inactive	inactive	inactive	inactive	inactive	–	inactive	inactive	–	–	inactive	–	inactive	–	–	–
C[C@@H](Oc1cc(-c2cnn(C3CCNCC3)c2)cnc1N)c1c(Cl)ccc(F)c1Cl	16500 nM (active)	–	–	–	–	–	18500 nM (active)	7370 nM (active)	13100 nM (active)	14700 nM (active)	7430 nM (active)	inactive	20800 nM (active)	–	13100 nM (active)	–	–	–
COc1ccc(-c2cc3c(C)nc(N)nc3n(C3CCC(OCCO)CC3)c2=O)cn1 (stereo not given)	inactive	inactive	inactive	inactive	–	inactive	inactive	inactive	inactive	inactive	inactive	inactive	inactive	–	–	–	–	–
CC[C@@]1(O)C(=O)OCc2c1cc1n(c2=O)Cc2cc3cc(O)ccc3nc2-1	16.5 nM (active)	–	–	–	–	–	657 nM (active)	585 nM (active)	46.5 nM (active)	92.8 nM (active)	1870 nM (active)	–	20.8 nM (active)	13.1 nM (active)	65.7 nM (active)	–	–	–
CCNC(=O)Nc1ccc2ncc(Nc3ccc(C)cc3)nc2n1	inactive	–	inactive	inactive	inactive	inactive	inactive	inactive	inactive	inactive	inactive	inactive	inactive	–	–	–	–	–
COC(=O)c1ccc2c(C(=Nc3ccc(N(C)C(=O)CN4CCN(C)CC4)cc3)c3ccccc3)c(O)[nH]c2c1	inactive	inactive	inactive	13100 nM (active)	8270 nM (active)	–	26100 nM (active)	16500 nM (active)	–	14700 nM (active)	–	inactive	–	18500 nM (active)	3290 nM (active)	–	–	–
COc1cccc2c(NCc3ccccc3)nc(-n3c(N)nc4ccccc43)nc12	8270 nM (active)	–	9270 nM (active)	–	208 nM (active)	–	–	46.5 nM (active)	9270 nM (active)	8270 nM (active)	8330 nM (active)	inactive	7370 nM (active)	7370 nM (active)	5850 nM (active)	–	–	–
O=C(Nc1cc(C(F)(F)F)cc(C(F)(F)F)c1)c1cc(Cl)ccc1O	2930 nM (active)	–	2330 nM (active)	–	–	–	3690 nM (active)	–	1650 nM (active)	928 nM (active)	3720 nM (active)	inactive	1850 nM (active)	2930 nM (active)	–	55500 nM (active)	49400 nM (active)	4940 nM (active)
O=C(O)c1ccc2cc(-c3ccc(O)c(C45CC6CC(CC(C6)C4)C5)c3)ccc2c1	737 nM (active)	–	inactive	–	3290 nM (active)	–	–	104 nM (active)	1310 nM (active)	2930 nM (active)	inactive	–	1470 nM (active)	585 nM (active)	585 nM (active)	–	–	–
Cc1cc(N2CCOCC2)cc2[nH]c(-c3c(NC[C@@H](O)c4cccc(Cl)c4)cc[nH]c3=O)nc12	1170 nM (active)	369 nM (active)	–	7370 nM (active)	657 nM (active)	–	3290 nM (active)	293 nM (active)	3690 nM (active)	3290 nM (active)	3720 nM (active)	17100 nM (active)	–	465 nM (active)	–	–	–	–
CCC(=C(c1ccccc1)c1ccc(OCCN(C)C)cc1)c1ccccc1	inactive	inactive	inactive	–	inactive	–	–	inactive	18500 nM (active)	–	–	inactive	–	–	–	–	–	–
CC(C)c1nn(-c2c(Cl)cccc2Cl)c2nc(Cc3ccc(OCCO)cc3)[nH]c(=O)c12	inactive	–	–	82.7 nM (active)	131 nM (active)	208 nM (active)	–	–	82.7 nM (active)	104 nM (active)	118 nM (active)	inactive	82.7 nM (active)	131 nM (active)	–	–	–	–
CC1(C)O[C@@H]2C[C@@H]3[C@H]4C[C@@H](F)C5=CC(=O)C=C[C@]5(C)[C@@]4(F)[C@@H](O)C[C@]3(C)[C@]2(C(=O)CO)O1	11700 nM (active)	–	inactive	1310 nM (active)	585 nM (active)	8270 nM (active)	inactive	inactive	117 nM (active)	82.7 nM (active)	–	inactive	82.7 nM (active)	–	2610 nM (active)	–	–	–
C=CC(=O)N1CCC[C@@H](n2nc(-c3ccc(Oc4ccccc4)cc3)c3c(N)ncnc32)C1	9270 nM (active)	inactive	inactive	–	14700 nM (active)	inactive	–	10400 nM (active)	–	–	–	–	–	7370 nM (active)	–	–	–	–
O=C(C=Cc1cccnc1)NCCCCC1CCN(C(=O)c2ccccc2)CC1	inactive	–	inactive	inactive	inactive	inactive	inactive	inactive	–	inactive	inactive	inactive	inactive	–	–	–	–	–
CC(C)c1cc(-c2n[nH]c(=O)n2-c2ccc3c(ccn3C)c2)c(O)cc1O	inactive	inactive	inactive	–	–	–	–	–	–	inactive	inactive	–	inactive	–	–	–	–	–
CNC(=O)CN1CCC(Oc2cc3c(Nc4cccc(Cl)c4F)ncnc3cc2OC)CC1	4650 nM (active)	–	inactive	–	–	–	5850 nM (active)	10400 nM (active)	–	–	inactive	inactive	928 nM (active)	1040 nM (active)	–	–	–	–
CC[C@@H]1C(=O)N(C)c2cnc(Nc3ccc(C(=O)NC4CCC(N5CCN(CC6CC6)CC5)CC4)cc3OC)nc2N1C(C)C (stereo not given in full)	inactive	inactive	inactive	inactive	inactive	inactive	inactive	inactive	inactive	–	inactive	inactive	inactive	–	–	–	–	–
O=C(NC1CCNCC1)c1[nH]ncc1NC(=O)c1c(Cl)cccc1Cl	–	1310 nM (active)	inactive	1850 nM (active)	1170 nM (active)	737 nM (active)	–	465 nM (active)	2690 nM (active)	2400 nM (active)	1050 nM (active)	inactive	2400 nM (active)	2400 nM (active)	–	–	–	–
